Measured values taken from the supplement of paper PMC11732987, “Enantioselective OTUD7B fragment discovery through chemoproteomics screening and high-throughput optimisation” (Communications Chemistry, 2025).

How the values were obtained:
Experiment in all cases: log2 ratio of Biotin-Ahx-Ub-VS probe labelling (fragment/DMSO); higher = less target engagement (more negative = stronger competition), active = hit call of the paper (q ≤ 0.05, log2 ratio ≤ -1)
Conditions in all cases: compound concentration: 200 uM; treatment time: 3 h
[1] = molecular target: T1, ALG13 (UniProt Q9NP73)
T1 sequence (whole entry): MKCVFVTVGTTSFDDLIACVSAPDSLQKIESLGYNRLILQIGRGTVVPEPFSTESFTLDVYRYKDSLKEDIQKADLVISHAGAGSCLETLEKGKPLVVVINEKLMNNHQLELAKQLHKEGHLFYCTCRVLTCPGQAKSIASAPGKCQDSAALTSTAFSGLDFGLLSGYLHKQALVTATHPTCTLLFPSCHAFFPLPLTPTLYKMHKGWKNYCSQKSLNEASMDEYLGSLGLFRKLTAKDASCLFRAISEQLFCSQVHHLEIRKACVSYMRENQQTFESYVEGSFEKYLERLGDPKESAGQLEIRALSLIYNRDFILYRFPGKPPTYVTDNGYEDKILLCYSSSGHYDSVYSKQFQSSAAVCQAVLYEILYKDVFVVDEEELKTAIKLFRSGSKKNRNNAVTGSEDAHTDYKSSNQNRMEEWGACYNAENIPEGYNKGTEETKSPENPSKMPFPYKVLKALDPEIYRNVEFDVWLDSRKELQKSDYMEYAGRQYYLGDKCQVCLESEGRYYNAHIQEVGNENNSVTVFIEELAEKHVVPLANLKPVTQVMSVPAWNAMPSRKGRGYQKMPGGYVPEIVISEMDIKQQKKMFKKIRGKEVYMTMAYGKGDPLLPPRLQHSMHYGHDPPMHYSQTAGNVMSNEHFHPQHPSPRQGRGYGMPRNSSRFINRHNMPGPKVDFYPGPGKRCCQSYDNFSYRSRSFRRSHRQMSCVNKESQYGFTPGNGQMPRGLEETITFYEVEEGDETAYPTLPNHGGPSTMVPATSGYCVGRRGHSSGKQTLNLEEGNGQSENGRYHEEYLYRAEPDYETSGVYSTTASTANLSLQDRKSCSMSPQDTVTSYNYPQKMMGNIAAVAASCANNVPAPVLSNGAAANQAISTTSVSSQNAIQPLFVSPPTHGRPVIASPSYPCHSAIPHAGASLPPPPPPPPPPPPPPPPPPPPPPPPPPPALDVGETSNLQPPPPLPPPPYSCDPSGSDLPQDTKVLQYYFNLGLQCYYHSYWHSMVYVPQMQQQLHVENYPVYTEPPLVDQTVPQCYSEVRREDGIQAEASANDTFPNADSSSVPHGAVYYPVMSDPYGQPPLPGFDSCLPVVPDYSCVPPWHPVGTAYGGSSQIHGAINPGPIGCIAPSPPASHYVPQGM
Outline: (§1)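 Labelling with Biotin-Ahx-Ub-VS (0.5 µM final, 1 h) followed a 3 h triplicate treatment of HEK293T lysate (495 µg per sample, Tris/CHAPS/IGEPAL buffer with protease inhibitors) with fragment at 200 µM or vehicle. Labelled DUBs were NeutrAvidin-enriched, digested with LysC and trypsin, and run by diaPASEF LC-MS/MS. The values, average log2 fragment/vehicle ratios by unpaired t-test, come from global-median-normalised Spectronaut label-free quantities. Proteins with ≥2 unique peptides were used.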

[2] = molecular target: ATXN3 (UniProt P54252)
Outline: as §1

[3] = molecular target: T2, BAP1 (UniProt Q92560)
T2 sequence (whole entry): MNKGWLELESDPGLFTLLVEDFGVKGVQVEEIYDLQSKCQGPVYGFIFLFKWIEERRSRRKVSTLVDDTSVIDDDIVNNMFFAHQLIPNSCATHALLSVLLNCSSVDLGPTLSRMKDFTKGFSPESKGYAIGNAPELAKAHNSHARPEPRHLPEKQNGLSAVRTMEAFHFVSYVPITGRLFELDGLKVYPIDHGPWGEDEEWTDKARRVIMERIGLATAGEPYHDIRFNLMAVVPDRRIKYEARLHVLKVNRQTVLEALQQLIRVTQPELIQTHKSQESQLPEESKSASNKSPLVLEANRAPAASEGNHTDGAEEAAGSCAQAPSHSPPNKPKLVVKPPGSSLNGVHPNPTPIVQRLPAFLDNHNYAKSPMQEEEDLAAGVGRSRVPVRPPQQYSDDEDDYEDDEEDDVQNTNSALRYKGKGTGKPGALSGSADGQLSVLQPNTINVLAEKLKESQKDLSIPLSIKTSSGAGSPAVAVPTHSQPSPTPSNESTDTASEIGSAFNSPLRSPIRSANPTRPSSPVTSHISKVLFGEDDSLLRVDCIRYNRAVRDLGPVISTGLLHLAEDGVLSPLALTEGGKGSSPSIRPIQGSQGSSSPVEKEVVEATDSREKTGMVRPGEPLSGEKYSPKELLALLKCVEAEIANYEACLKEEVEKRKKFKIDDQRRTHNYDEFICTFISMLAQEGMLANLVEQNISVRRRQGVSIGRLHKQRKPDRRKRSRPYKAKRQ
Outline: as §1

[4] = molecular target: EIF3F (UniProt O00303)
Outline: as §1

[5] = molecular target: EIF3H (UniProt O15372)
Outline: as §1

[6] = molecular target: T3, FAM105A (UniProt Q9NUU6)
T3 sequence (whole entry): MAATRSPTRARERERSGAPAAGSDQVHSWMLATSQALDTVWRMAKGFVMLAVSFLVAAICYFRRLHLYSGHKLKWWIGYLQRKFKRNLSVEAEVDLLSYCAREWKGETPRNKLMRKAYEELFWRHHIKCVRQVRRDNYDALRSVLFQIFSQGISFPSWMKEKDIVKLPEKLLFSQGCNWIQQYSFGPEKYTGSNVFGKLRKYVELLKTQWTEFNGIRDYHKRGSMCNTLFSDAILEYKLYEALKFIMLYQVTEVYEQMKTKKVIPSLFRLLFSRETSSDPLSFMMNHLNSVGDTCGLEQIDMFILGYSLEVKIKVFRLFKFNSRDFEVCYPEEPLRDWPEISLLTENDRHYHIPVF
Outline: as §1

[7] = molecular target: OTUB1 (UniProt Q96FW1)
Outline: as §1

[8] = molecular target: T4, OTUD4 (UniProt Q01804)
T4 sequence (whole entry): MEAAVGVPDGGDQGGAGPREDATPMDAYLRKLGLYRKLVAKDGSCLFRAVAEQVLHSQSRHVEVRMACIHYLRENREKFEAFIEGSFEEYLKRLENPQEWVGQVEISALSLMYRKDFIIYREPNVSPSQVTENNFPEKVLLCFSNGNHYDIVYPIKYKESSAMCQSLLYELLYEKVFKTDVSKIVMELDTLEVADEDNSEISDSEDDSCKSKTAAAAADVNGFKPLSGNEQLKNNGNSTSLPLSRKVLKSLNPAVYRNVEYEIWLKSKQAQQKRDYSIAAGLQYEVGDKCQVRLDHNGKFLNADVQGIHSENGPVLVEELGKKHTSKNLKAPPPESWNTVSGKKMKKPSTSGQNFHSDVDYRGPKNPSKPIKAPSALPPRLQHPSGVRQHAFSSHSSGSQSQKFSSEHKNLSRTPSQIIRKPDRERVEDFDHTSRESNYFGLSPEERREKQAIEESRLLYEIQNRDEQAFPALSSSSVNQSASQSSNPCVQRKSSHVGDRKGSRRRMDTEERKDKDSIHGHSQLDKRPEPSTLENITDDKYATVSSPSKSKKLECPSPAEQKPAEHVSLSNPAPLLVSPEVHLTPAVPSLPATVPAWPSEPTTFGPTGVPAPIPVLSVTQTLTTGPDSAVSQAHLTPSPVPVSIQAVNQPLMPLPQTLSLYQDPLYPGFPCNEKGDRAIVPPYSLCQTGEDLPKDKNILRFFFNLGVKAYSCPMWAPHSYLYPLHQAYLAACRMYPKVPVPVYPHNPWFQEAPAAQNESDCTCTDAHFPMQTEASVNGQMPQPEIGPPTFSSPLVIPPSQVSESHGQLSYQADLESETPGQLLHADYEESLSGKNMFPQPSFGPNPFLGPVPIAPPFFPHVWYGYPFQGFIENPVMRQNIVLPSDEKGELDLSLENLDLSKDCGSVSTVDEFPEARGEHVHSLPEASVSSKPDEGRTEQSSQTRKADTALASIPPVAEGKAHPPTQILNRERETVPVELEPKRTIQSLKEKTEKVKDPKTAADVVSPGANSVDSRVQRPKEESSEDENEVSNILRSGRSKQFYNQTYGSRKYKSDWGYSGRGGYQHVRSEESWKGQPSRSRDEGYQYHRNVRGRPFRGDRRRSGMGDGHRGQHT
Outline: as §1

[9] = molecular target: T5, OTUD5 (UniProt Q96G74)
T5 sequence (whole entry): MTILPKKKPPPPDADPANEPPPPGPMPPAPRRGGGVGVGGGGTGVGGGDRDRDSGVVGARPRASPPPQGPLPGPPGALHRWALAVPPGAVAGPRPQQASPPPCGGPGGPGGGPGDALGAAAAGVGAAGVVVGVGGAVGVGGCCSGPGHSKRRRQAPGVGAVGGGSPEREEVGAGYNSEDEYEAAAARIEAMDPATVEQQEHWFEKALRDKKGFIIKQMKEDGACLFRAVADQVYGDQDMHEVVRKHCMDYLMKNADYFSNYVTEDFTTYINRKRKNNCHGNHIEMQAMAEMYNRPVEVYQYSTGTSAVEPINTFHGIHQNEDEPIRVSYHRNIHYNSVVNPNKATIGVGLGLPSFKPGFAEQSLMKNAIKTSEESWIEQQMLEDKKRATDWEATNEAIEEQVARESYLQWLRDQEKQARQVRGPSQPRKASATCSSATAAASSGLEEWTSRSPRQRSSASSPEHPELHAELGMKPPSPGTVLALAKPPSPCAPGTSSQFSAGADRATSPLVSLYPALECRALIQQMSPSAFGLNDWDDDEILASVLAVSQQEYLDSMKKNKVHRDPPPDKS
Outline: as §1

Measured: log2 ratio of Biotin-Ahx-Ub-VS probe labelling

Sequence of EIF3F (O00303 whole entry): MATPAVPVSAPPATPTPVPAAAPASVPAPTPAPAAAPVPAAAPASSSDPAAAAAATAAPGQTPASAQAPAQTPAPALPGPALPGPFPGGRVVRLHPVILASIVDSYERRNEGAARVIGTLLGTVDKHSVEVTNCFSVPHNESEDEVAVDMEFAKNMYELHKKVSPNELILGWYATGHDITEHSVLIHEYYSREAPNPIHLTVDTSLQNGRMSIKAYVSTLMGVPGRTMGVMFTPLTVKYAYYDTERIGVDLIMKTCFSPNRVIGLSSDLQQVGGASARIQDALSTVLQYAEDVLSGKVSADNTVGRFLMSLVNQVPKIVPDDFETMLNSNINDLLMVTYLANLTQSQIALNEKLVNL
Sequence of ATXN3 (P54252 whole entry): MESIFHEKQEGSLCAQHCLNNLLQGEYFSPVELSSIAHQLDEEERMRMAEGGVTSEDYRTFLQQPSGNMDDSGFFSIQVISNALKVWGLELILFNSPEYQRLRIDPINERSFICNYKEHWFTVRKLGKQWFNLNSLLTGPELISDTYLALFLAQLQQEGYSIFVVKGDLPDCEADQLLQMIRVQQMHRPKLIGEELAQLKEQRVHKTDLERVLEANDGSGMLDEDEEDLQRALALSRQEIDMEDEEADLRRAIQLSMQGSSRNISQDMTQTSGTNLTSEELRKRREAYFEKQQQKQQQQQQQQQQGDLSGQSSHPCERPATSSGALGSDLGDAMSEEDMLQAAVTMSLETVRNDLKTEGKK
Sequence of OTUB1 (Q96FW1 whole entry): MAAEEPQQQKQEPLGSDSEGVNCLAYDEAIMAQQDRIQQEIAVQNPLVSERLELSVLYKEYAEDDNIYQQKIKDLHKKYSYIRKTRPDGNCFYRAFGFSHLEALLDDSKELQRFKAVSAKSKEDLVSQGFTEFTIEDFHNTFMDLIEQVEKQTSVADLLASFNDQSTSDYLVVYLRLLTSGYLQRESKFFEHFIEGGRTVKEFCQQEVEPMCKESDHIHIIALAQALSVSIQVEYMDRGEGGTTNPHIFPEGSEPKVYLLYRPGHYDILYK
Sequence of EIF3H (O15372 whole entry): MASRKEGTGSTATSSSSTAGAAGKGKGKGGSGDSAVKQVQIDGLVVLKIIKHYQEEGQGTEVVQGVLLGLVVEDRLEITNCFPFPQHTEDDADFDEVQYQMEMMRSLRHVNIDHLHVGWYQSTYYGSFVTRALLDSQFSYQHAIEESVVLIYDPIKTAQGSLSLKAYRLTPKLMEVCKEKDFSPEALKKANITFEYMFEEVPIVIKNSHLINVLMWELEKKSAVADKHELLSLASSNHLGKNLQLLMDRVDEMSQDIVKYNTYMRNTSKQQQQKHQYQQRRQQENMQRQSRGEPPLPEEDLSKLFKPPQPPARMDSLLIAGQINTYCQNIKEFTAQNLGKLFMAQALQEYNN

CCC1c2ccsc2CCN1C(=O)CCl (centres undefined)
inactive: [1] 0.127 | [2] -0.424 | [3] -0.48 | [4] -0.262 | [5] 0.089 | [6] 0.09 | [7] 0.0848 | [8] -0.658
active: [9] -1.15
